The results in this text go back to PubChem BioAssay AID588335 (The Scripps Research Institute Molecular Screening Center, 2011).

Out of some 360,000 compounds screened, about 4,500 (1.2%) were called active. The full list was thinned out, with actives kept by preference. Unmarked numbers belong to inactive results. No stated cut-off is given here; in the data, active means inhibition above about 30%; inactive means the rest.

This assay can be described thus: inhibition of GDH and TPI enzymes – biochemical, absorbance, full deck, artefact control for M. tuberculosis FBA inhibitor project, primary screen (AID 588335).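 Further: 0% = DMSO wells and 100% = wells lacking the enzyme.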 Particulars: GDH-TPI coupled enzyme counterscreen, NADH absorbance; at 4.8 µM; active compounds read high. Background: Counterscreens check selectivity or assay interference.
With `Cn1c(SCC(=O)Nc2ccc(Cl)cc2)nc(O)cc1=O`, the inhibition is 4.39%.
Turning to `CCOC(=O)c1ccc(N/C(=N/S(=O)(=O)c2ccccc2)c2ccccc2)cc1`, the inhibition was 10.9%.
Take `OCC(O)C1OCOC(C(O)CO)C1O` (stereo unspecified): the inhibition is 3.51%.
`CSc1nc2ccccc2cc1/C=C(\C#N)c1ccc(Cl)cc1Cl`: the inhibition is 12.3%.
Consider `Cc1cc(C)cc(C(=O)NCC(=O)OCC(=O)N2CCCCC2)c1`, for which the inhibition was -3.76%.
In the case of `Cc1nc2ccccc2c(C)c1C(=O)c1ccc(F)cc1`, the inhibition was -2.59%.
Consider `CCOC(=O)c1c(CC(C)C)csc1/N=C/C1=C(O)CCCC1=O`, for which the inhibition was -3.83%.
For `CC1(C(=O)NS(=O)(=O)c2cccc(F)c2)CCN1C(=O)Cc1ccc(Cl)cc1Cl` (stereo unspecified), the inhibition is 1.79%.
For the compound `O=C(CNC(=O)C(c1ccccc1)c1ccccc1)N/N=C\c1ccc2c(c1)OCO2`, the inhibition is 6.25%.
Take `CCC(C)(C)NC(=O)C(c1ccc(O)cc1)N(Cc1ccco1)C(=O)CCC(=O)Nc1ccccn1` (stereo unspecified): the inhibition is 0%.
Regarding `Cc1nc2ccc(C(=O)N/N=C/c3ccc(O)cc3)cc2[nH]1`, the inhibition was 36.4% (active).
For `Cn1c(NC(=O)c2ccccc2)nc2ccccc21`, the inhibition is 41.4% (active).
Turning to `CN1C(c2ccc(F)cc2)=CS/C1=C(/C#N)c1nnc2n1-c1ccccc1SC2`, the inhibition is 18.8%.
For `C/C(=C(\C#N)C(=O)NCCCN1CCOCC1)N(C)C`, the inhibition was 7.8%.
For `CN1C(=O)c2ccc(NC(=O)c3c(F)c(F)c(F)c(F)c3F)cc2C1=O` the value was 10.2%.
Then `CC(Oc1ccc(F)cc1)C(=O)Nc1cc(S(=O)(=O)N2CCOCC2)ccc1N1CCN(C)CC1` (stereo unspecified), with -7.32%.
As to `O=C(CN1C(=O)NC2(CCCCCC2)C1=O)Nc1ccc([N+](=O)[O-])cc1`, the inhibition is 22.4%.
`N#CC1=C(N)N(c2ccc(F)cc2)C(=O)C1`: the inhibition was 4.15%.
Consider `Cn1c2ccccc2c2cc(/C=C(\NC(=O)c3ccccc3)C(=O)NCC(=O)O)ccc21`, for which the inhibition was 35.1% (active).
Then `O=C(CNS(=O)(=O)c1ccc2c(c1)OCCCO2)N1CCN(c2ccc(F)cc2)CC1`, with 6.99%; and `CSCC[C@H](NC(=O)NCc1cccs1)C(=O)O`, with -3.14%.
Regarding `COc1cccc(Nc2ncccc2C(=O)O)c1`, the inhibition was 11.1%.
On to `Cc1ccc(C(=O)N/C(=C/c2ccc(-c3cccc([N+](=O)[O-])c3)o2)C(=O)NCCCN(C)C)cc1`, for which the inhibition was 58.5% (active).
As to `CN(CC1CCCO1)S(=O)(=O)c1ccc(C(=O)Nc2ccc(F)cc2)cc1` (stereo unspecified), the inhibition was 4.12%.
On to `COc1ccc2nc(C)cc(Nc3cccc(C(=O)O)c3)c2c1`, for which the inhibition is 32.2% (active).
For `Nc1ncnc(Nc2cccc(Cl)c2Cl)n1`, the inhibition was 6.09%.

One may read the inhibition as the relative decrease from the control value, in per cent.
